Laboratory results published in PubChem BioAssay.
Calls of active or inactive are those of the source. Unless noted, no rule for the calls is given here.

How the values were obtained:
[1] = HepG2 liver cancer cell viability effects, profiling panel, resazurin fluorescence, 24 h, PK04 Diversity Set (AID 1172); settings: higher = more signal
[2] = basal S. cerevisiae growth modulation, no modifier, primary screen, OD600, strain BY4716, 24 h, basal condition (AID 1173); settings: OD600, 24 h, higher = more signal, called active from +8 up or from −8 down
[3] = MM1S myeloma cell viability, profiling panel, resazurin fluorescence, basal, 24 h, PK04 Diversity Set (AID 1174); settings: higher = more signal, called active from +8 up or from −8 down;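 also: MM1S multiple myeloma cell line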
[4] = target: Dihydroorotate dehydrogenase (quinone), mitochondrial (Plasmodium falciparum (isolate 3D7)) (UniProt Q08210); assay: PfDHODH enzyme inhibitors, primary screen, biochemical, C-terminal His tag, absorbance 600 nm (AID 1175); settings: DCIP absorbance 600 nm, higher = more signal, called active from +8 up or from −8 down;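 also: recombinant parasite enzyme with a five histidine tag at its C terminus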
Chain of Dihydroorotate dehydrogenase (quinone), mitochondrial (Plasmodium falciparum (isolate 3D7)) (Q08210 whole entry, looked up): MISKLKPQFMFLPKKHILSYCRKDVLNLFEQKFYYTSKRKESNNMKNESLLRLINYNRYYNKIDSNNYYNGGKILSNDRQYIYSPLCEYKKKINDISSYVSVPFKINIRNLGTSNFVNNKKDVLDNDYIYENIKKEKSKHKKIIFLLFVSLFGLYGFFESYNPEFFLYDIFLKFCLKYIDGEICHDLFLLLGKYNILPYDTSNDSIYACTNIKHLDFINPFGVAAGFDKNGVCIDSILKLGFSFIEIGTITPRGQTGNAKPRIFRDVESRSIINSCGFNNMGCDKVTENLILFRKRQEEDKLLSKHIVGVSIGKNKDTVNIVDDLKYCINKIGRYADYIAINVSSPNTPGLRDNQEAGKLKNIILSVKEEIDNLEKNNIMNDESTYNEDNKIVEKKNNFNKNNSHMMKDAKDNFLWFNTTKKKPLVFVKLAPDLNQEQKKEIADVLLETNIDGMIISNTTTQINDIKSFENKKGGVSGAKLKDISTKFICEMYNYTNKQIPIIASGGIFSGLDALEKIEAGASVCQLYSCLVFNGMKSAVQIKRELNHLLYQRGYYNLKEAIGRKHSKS

[5] = P. aeruginosa biofilm formation inhibitors, primary screen, strain PAO1, LB-PBS medium, absorbance 600 nm (AID 1176); settings: P. aeruginosa PAO1 growth/biofilm, A600, 12 h; higher = more signal
[6] = S. cerevisiae RM11-1a growth modifiers, primary screen, strain RM11-1a, OD600, basal, 24 h (AID 1177); settings: OD600, 24 h, higher = more signal, called active from +8 up or from −8 down;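 also: cultures grown under basal conditions with no added stressor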
[7] = E. coli acrAB mutant growth effects, primary screen, E. coli filamentation inducers, strain DRC39, OD650, 24 h (AID 1178); settings: higher = more signal, called active from +8 up or from −8 down;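 also: growth measured as culture turbidity by optical density at 650 nm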
[8] = E. coli acrAB mutant growth effects, primary screen, E. coli filamentation inducers, strain DRC39, OD650, 48 h (AID 1179);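 also: screen aims at cell division blockers that make cells filament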; settings: E. coli DRC39 delta-acrAB growth, higher = more signal, called active from +8 up or from −8 down
[9] = RPMI8226 myeloma cell viability, profiling panel, resazurin fluorescence, basal, 24 h, PK04 Diversity Set (AID 1180); settings: higher = more signal;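 also: RPMI8826 multiple myeloma cell line at 5000 cells per well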
[10] = target: E3 ubiquitin-protein ligase XIAP (Homo sapiens) (UniProt P98170); assay: XIAP binders, primary screen, biophysical, small-molecule microarray, fluorescence 635 nm (AID 1181); settings: small-molecule microarray binding, higher = more signal;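 also: score merges 667 nm emission and signal to noise over triplicate slides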
Chain of E3 ubiquitin-protein ligase XIAP (Homo sapiens) (P98170 whole entry, looked up): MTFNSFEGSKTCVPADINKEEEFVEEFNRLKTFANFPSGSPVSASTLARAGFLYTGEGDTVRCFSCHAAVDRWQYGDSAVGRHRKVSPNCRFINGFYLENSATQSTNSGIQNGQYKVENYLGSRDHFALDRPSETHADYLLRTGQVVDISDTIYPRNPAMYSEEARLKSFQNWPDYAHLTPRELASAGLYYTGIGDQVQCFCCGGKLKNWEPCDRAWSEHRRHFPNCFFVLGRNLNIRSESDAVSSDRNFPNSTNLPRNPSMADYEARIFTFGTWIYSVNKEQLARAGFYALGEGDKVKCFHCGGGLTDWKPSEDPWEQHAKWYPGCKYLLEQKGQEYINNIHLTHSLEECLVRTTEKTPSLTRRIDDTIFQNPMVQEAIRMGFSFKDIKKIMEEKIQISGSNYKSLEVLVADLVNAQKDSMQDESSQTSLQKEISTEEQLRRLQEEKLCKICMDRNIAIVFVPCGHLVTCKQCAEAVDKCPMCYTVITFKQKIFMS

[11] = tested on: XIP peptide (Xip251-270) binding; assay: small-molecule binders of XIP peptide, primary screen, biochemical, small-molecule microarray, fluorescence 635/667 nm, 0.1 µg/mL protein (AID 1182); settings: fluorescent protein binding, 635 nm, higher = more signal, called active from +8 up or from −8 down
XIP peptide (Xip251-270) = assay: small-molecule binders of XIP peptide, primary screen, biochemical, small-molecule microarray, fluorescence 635/667 nm, 0.5 µg/mL protein (AID 1183); settings: small-molecule microarray binding, fluorescence 635 nm; higher = more signal
[12] = Plasmodium falciparum growth inhibition, primary screen, strain 3D7, DAPI fluorescence, 100 nL (AID 1184);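 also: parasites grown inside human red blood cells in medium with human serum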; settings: P. falciparum 3D7 growth, 3 d, higher = more signal
[13] = target: Homeobox protein Hox-A13 (Mus musculus) (UniProt Q62424); assay: inhibitors of HoxA13-DNA binding, primary screen, biochemical, fluorescence polarization, labeled oligonucleotide (AID 1185); settings: 15 min, higher = more signal, called active from +8 up or from −8 down
Chain of Homeobox protein Hox-A13 (Mus musculus) (Q62424 whole entry, looked up): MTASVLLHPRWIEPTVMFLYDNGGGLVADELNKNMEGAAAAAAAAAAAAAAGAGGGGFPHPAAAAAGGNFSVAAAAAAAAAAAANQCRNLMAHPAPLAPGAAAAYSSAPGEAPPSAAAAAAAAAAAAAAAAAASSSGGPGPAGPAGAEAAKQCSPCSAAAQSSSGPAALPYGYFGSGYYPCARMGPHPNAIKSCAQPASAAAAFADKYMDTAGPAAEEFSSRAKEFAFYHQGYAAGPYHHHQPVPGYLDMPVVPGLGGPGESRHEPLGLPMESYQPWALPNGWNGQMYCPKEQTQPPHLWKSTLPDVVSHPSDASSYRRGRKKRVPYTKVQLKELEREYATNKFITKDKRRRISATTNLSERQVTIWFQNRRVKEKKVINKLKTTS

[14] = inhibitors of hydroxyurea-induced Chk1 phosphorylation, primary screen, imaging, HeLa, phospho-Chk1 antibody, percent positive cells (AID 1186); settings: hydroxyurea-induced phospho-Chk1 immunofluorescence imaging, higher = more signal
[15] = inhibitors of hydroxyurea-induced Chk1 phosphorylation, primary screen, imaging, HeLa, phospho-Chk1 nuclear intensity (AID 1187); settings: hydroxyurea-induced phospho-Chk1 immunofluorescence imaging, higher = more signal

Row | SMILES | z-score [1] | z-score [2] | z-score [3] | composite z-score [4] | z-score [5] | z-score [6] | z-score [7] | z-score [8] | z-score [9] | composite z-score [10] | composite z-score [11] | composite z-score (XIP peptide (Xip251-270)) | z-score [12] | z-score [13] | z-score [14] | z-score [15]
1 | COCCOC(=O)N1C(=O)[C@@]2(c3cc(C#CCCO)ccc31)[C@H](c1ccc(OCCO)cc1)N1[C@H](c3ccccc3)[C@H](c3ccccc3)OC(=O)[C@H]1[C@@H]2C(N)=O | -0.569 | 1.67 (inactive) | -0.371 (inactive) | 0.561 (inactive) | 0.449 (inactive) | 3.69 (inactive) | 0.315 (inactive) | 0.399 (inactive) | -0.103 | -0.192 | 0.464 (inactive) | 0.779 | -0.222 | -1.33 (inactive) | -0.0438 (inactive) | 0.51 (inactive)
2 | COCCCNC(=O)[C@]1(Cc2ccccc2)N=C(c2ccc(OCCCO)cc2)O[C@@H]1c1ccccc1CN=[N+]=[N-] | -0.316 | -1.29 (inactive) | -0.491 (inactive) | -0.925 (inactive) | 1.8 (inactive) | 0.0435 (inactive) | 0.228 (inactive) | 1.55 (inactive) | -1.08 | 0.0136 | 1.88 (inactive) | 0.711 | -2.33 | -3.2 (inactive) | -0.6 (inactive) | -0.537 (inactive)
3 | CC(C)(C)OC(=O)CC[C@@]1(C(=O)N2CCCCC2)N=C(c2ccc(OCCCO)cc2)O[C@@H]1c1ccccc1 | 0.426 | -0.563 (inactive) | -0.76 (inactive) | -0.159 (inactive) | 0.935 (inactive) | 0.262 (inactive) | -0.174 (inactive) | -1.53 (inactive) | 0.0487 | 0.138 | 0.671 (inactive) | 0.267 | -2.03 | -5.06 (inactive) | -0.102 (inactive) | -0.0985 (inactive)
4 | CS(=O)(=O)CCOC(=O)C1=CC(CCCO)=CC(C2CC2)N(Cc2cc3c(cc2Br)OCO3)C=C1C(=O)OCCS(C)(=O)=O (stereo not drawn) | 0.0423 | -2.22 (inactive) | -0.134 (inactive) | -1.5 (inactive) | 0.118 (inactive) | 0.37 (inactive) | 1.17 (inactive) | 0.892 (inactive) | -0.0822 | 0.448 | 0.389 (inactive) | -0.111 | -2.58 | -5.51 (inactive) | -1.19 (inactive) | -0.295 (inactive)
5 | C=CCN1C(=O)[C@]2(O[C@H](CCO)[C@@H]([Si](C)(C)c3ccc(OC)cc3)[C@@H]2C)c2cc(N(C=O)c3ccccc3)ccc21 | -6 | 1.14 (inactive) | -8.61 (active) | 0.637 (inactive) | 0.0245 (inactive) | 3.98 (inactive) | 1.72 (inactive) | 0.905 (inactive) | -6.23 | -0.0189 | 1.94 (inactive) | 0.749 | -2.52 | -3.67 (inactive) | -1.11 (inactive) | -0.984 (inactive)
6 | O=C1NC(=O)C2C1C=CC(C(O)c1ccc(I)cc1)N2Nc1ccccn1 (stereo not drawn) | -1.45 | -0.27 (inactive) | -0.766 (inactive) | 0.309 (inactive) | 1.48 (inactive) | 0.275 (inactive) | -0.062 (inactive) | -0.495 (inactive) | -1.01 | 0.189 | 0.932 (inactive) | 0.457 | 1.04 | -1.85 (inactive) | 0.955 (inactive) | 0.534 (inactive)
7 | COC(=O)c1c2oc(c1C(=O)OC)C(=O)N[C@@H](C(C)C)Cn1cc(nn1)C1(CCCCC1)NC(=O)N[C@H](CO)CC2 | 1.61 | -1.04 (inactive) | 1.31 (inactive) | 0.0825 (inactive) | 0.985 (inactive) | -0.719 (inactive) | 0.925 (inactive) | 1.11 (inactive) | 1.07 | 0.098 | 0.0023 (inactive) | 0.0911 | 0.0538 | -0.587 (inactive) | 0.193 (inactive) | 0.284 (inactive)
8 | COC(=O)C(CC#Cc1ccc2c(c1)[C@]1(C(=O)N2)[C@H](c2ccccc2OCCO)N2[C@H](c3ccccc3)[C@H](c3ccccc3)OC(=O)[C@H]2[C@@H]1C(N)=O)C(=O)OC | -1.55 | 0.858 (inactive) | -9.28 (active) | -2.77 (inactive) | 1.18 (inactive) | 1.77 (inactive) | -0.0371 (inactive) | -0.156 (inactive) | -7.42 | 0.0223 | 0.945 (inactive) | 0.787 | -2.24 | -2.21 (inactive) | 0.202 (inactive) | 0.555 (inactive)
9 | CC[C@@H]1C=C(C(=O)O)[C@H](c2ccc(C)cc2)N1S(=O)(=O)c1ccc(C)cc1 | 0.675 | 0.174 (inactive) | 0.0178 (inactive) | -1.85 (inactive) | -0.433 (inactive) | -0.66 (inactive) | -0.303 (inactive) | 0.637 (inactive) | -0.0794 | 0.0701 | -0.143 (inactive) | 0.468 | 1.14 | -1.69 (inactive) | 0.723 (inactive) | 0.909 (inactive)
10 | COc1ccccc1CN1C(=O)c2ccccc2[C@@]2(Cc3ccccc3N(CCCN(C)C)C2=O)[C@@H]1c1ccc(CO)cc1 | -0.434 | 0.259 (inactive) | 1.17 (inactive) | -19.5 (active) | 0.282 (inactive) | -0.746 (inactive) | 1.28 (inactive) | 0.468 (inactive) | 0.723 | -0.113 | 0.0228 (inactive) | 0.216 | -1.3 | 1.78 (inactive) | -0.481 (inactive) | -0.454 (inactive)
11 | COc1ccc(NN2C(C(O)c3ccc(N(C)C)cc3)C=CC3C(=O)N(C4CCCCC4)C(=O)C32)cc1 (stereo not drawn) | 0.252 | -0.796 (inactive) | -0.0447 (inactive) | 0.128 (inactive) | 0.862 (inactive) | -0.0156 (inactive) | -0.723 (inactive) | -0.224 (inactive) | -1 | 0.17 | 1.02 (inactive) | 0.68 | -0.087 | -4.68 (inactive) | -0.217 (inactive) | -0.837 (inactive)
12 | C=C(CCCC)C(=O)CC[C@@H](OC(C)=O)c1ccc(CO)o1 | 0.519 | -12.9 (active) | 0.292 (inactive) | -8.56 (active) | 1.27 (inactive) | -0.944 (inactive) | 0.435 (inactive) | 0.339 (inactive) | 0.624 | 0.151 | 0.247 (inactive) | 0.337 | -0.201 | -3.66 (inactive) | 0.593 (inactive) | 0.245 (inactive)
13 | CC(=CC1CCCCC1)[C@@H](NC(=O)c1cccnc1)c1ccc(-c2ccccc2)cc1 | 0.41 | 2.33 (inactive) | 0.382 (inactive) | -0.22 (inactive) | 1.93 (inactive) | 2.69 (inactive) | -0.906 (inactive) | -0.871 (inactive) | -1.22 | -0.0095 | -0.486 (inactive) | -0.434 | -0.412 | -0.427 (inactive) | 1.6 (inactive) | -0.72 (inactive)
14 | CCCCCCc1nc(-c2ccc(-c3ccc(Cl)c(Cl)c3)o2)cc2c1[Si](C(C)C)(C(C)C)O[C@H]2c1ccccc1 | 1.32 | -0.911 (inactive) | 0.551 (inactive) | -0.206 (inactive) | -0.771 (inactive) | -0.361 (inactive) | 0.708 (inactive) | 0.447 (inactive) | 0.0719 | -0.0641 | 2.93 (inactive) | 0.393 | -1.3 | -1.4 (inactive) | -0.682 (inactive) | -0.449 (inactive)
15 | COC(=O)c1c(CC[C@@H](CO)NC(=O)N[C@H](Cc2ccccc2)Cn2cc(-c3ccccn3)nn2)oc(C(C)=O)c1C(=O)OC | -1.62 | -0.295 (inactive) | -1.13 (inactive) | 0.0502 (inactive) | -0.0149 (inactive) | -0.559 (inactive) | -0.347 (inactive) | -0.793 (inactive) | -0.857 | -0.135 | 0.593 (inactive) | 0.0667 | 0.0007 | -4.84 (inactive) | 0.269 (inactive) | 0.15 (inactive)
16 | C=CCC(OC(C)=O)[C@@H]1[C@@H](N(Cc2ccc(-c3cccc(C(F)(F)F)c3)o2)C(=O)c2cccc3ccccc23)c2cc(OCCCO)ccc2N1C(=O)Cc1ccc2ccccc2c1 (stereo partly drawn) | -0.496 | -0.721 (inactive) | -0.291 (inactive) | 0.22 (inactive) | -0.935 (inactive) | -0.0974 (inactive) | 0.525 (inactive) | 0.235 (inactive) | -0.638 | -0.242 | -0.16 (inactive) | 0.0499 | -1.78 | -3.09 (inactive) | 0.233 (inactive) | 0.504 (inactive)
17 | Cc1ccc(S[C@]2(C(=O)O)CC(=O)N(Cc3ccccc3C(F)(F)F)[C@@H]2c2ccc(CO)cc2I)cc1 | 0.484 | -5.47 (inactive) | -2.29 (inactive) | -0.358 (inactive) | 0.304 (inactive) | -1.22 (inactive) | 0.0985 (inactive) | -0.367 (inactive) | -1.78 | -0.0076 | 0.397 (inactive) | 0.773 | 0.182 | -2.74 (inactive) | -0.157 (inactive) | 0.408 (inactive)
18 | [N-]=[N+]=Nc1ccccc1C[C@]1(C(=O)NCC(O)CO)N=C(c2ccc(OCCCO)cc2)O[C@H]1c1ccccc1 (stereo partly drawn) | -0.577 | -1.23 (inactive) | -0.62 (inactive) | 0.986 (inactive) | 1.13 (inactive) | 2 (inactive) | -0.283 (inactive) | -0.949 (inactive) | -1 | -0.0525 | 0.474 (inactive) | 0.511 | -1.9 | -5.96 (inactive) | 0.178 (inactive) | -0.365 (inactive)
